Source: PubChem
Only a selection was taken, and hits are over-represented in it overall.
nsP2pro inh: blocks chikungunya virus nsP2 protease peptide cleavage. FRET peptide cleavage, nsP2pro, fluorescence 1 h. Potency, µM (series often up to 24.9 µM), for the others: at the highest dose activity change, negative = inhibition, most hits filed as inhibitors. 31,000 compounds, 1.1% hits. AID 1964107; further: nearly all actives have a fitted effect of over 60% in size
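FRET cleavage of 2.5 uM peptide 2 by 150 nM CHIKV protease domain at pH 8.0 (Tris, Tween 20). Compounds at 7 concentrations (up to 25 uM) preincubated 15 min. Fluorescence read after 1 h at room temperature.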
nsP2 cell sec: inhibits CHIKV nsP2 protease in cells; 450 compounds, 10% hits; cell-based CHIKV nsP2 protease reporter assay; shares compounds with nsP2pro inh; Potency, µM (titrated, usually from 51.1 µM), for the others: at the highest dose activity change, negative = inhibition, actives largely listed as inhibitors; further: nearly all actives have a fitted effect of over 70% in size
CHIKV NSP2 FL: full-length CHIKV NSP2 protease inhibition, selectivity. shares compounds with nsP2pro inh. Full-length CHIKV NSP2 protease enzymatic counterscreen. Potency, µM (doses to about 50.7 µM), for the others: top-dose activity change, negative = inhibition, most hits filed as inhibitors. 410 compounds, 39% hits. AID 1964101; further: nearly all actives have a fitted effect of over 65% in size
Furin counter: inhibits human furin in a CHIKV nsP2 protease selectivity counterscreen. Potency, µM (top dose mostly 50.6 µM), without a hit: at the top dose activity change, negative = inhibition, most hits filed as inhibitors. Recombinant human furin enzymatic counterscreen, fluorogenic substrate. AID 1964102. 410 compounds, 6% hits. shares compounds with nsP2pro inh
nsP2 NS23 pep: selectivity test for CHIKV nsP2 protease inhibitors: endogenous NS2/3 peptide | shares compounds with nsP2pro inh | Purified CHIKV nsP2 protease, endogenous NS2/3 peptide cleavage | Potency, µM (doses to about 51 µM), without a hit: at the highest dose activity change, negative = inhibition, most hits filed as inhibitors | 410 compounds, 34% hits | AID 1964103; further: nearly all actives have a fitted effect of over 55% in size
Papain counter: inhibits papain in a CHIKV nsP2 protease selectivity counterscreen. shares compounds with nsP2pro inh. purified papain protease activity, enzymatic inhibition. Potency, µM (titrated, usually from 51 µM), inactives show top-dose activity change, negative = inhibition, actives largely listed as inhibitors. 410 compounds, 5% hits. AID 1964104
nsP2pro conf qHTS: confirmation of CHIKV nsP2 protease inhibitors. CHIKV nsP2 protease enzymatic activity, qHTS. Potency, µM (series often up to 25.5 µM), for the others: at the top dose activity change, negative = inhibition, actives largely listed as inhibitors. 410 compounds, 43% hits. shares compounds with nsP2pro inh; further: nearly all actives have a fitted effect of over 75% in size
HCV NS3 counter: selectivity counter-screen for CHIKV nsP2 protease inhibitors: HCV NS3/4A | HCV NS3/4A protease biochemical counterscreen | 410 compounds, 20% hits | shares compounds with nsP2pro inh | AID 1964106 | Potency, µM (doses to about 50.9 µM), actives largely listed as inhibitors; further: nearly all actives have a fitted effect of over 55% in size
Active calls of the source: *; i = inactive; ? = inconclusive; · = no result given; [ ] = another dose, or the depositor's remark. The call rests on the fitted dose curve. On the % scale 0 is the no-effect control and ±100 the full control effect; potency means the concentration at half of the fitted maximal effect.

SMILES	nsP2pro inh	others
O=C(NCCN1C(=O)C2(CCCCC2)C1c1ccccc1)NCc1ccccc1 (centres undefined)	-8%
O=C(CCn1cccn1)NC1CC(=O)N(Cc2cccc3ccccc23)C1 (centres undefined)	-1%
CCCC(=O)OC[C@@H](OC(=O)CCC)[C@@H](OC(=O)CCC)[C@H](Cn1c2nc(=O)[nH]c(=O)c-2nc2cc(C)c(C)cc21)OC(=O)CCC	0.7µM*	nsP2 cell sec=25%;CHIKV NSP2 FL=17%;Furin counter=-12%;nsP2 NS23 pep=2%;Papain counter=?;nsP2pro conf qHTS=-4%;HCV NS3 counter=i
CCCCNC(=O)CN1CCN(c2ccc(NC(=O)c3ccc(OC)cc3)cc2C(=O)O)CC1	4.5µM*	nsP2 cell sec=?;CHIKV NSP2 FL=4.1µM*;Furin counter=?;nsP2 NS23 pep=7.3µM*;Papain counter=-1%;nsP2pro conf qHTS=6.3µM*;HCV NS3 counter=1.8µM*
CN(C)C(=O)N1Cc2ccccc2OC2(CCN(C(=O)CCCNC(N)=O)CC2)C1	-22%
O=C(C1CC1)N1CCC(C(=O)N2CC(Oc3ccc4c(c3)OCO4)C2)CC1	7.9µM*	nsP2 cell sec=7%;CHIKV NSP2 FL=13µM*;Furin counter=-9%;nsP2 NS23 pep=?;Papain counter=-2%;nsP2pro conf qHTS=8µM*;HCV NS3 counter=7.3µM*
O=C1COCC2(CN(c3ccc(C(F)(F)F)cn3)C2)CN1c1ccc(F)cc1	-11%[39.2 µM]
O=C1C2=C(CN1c1ccccc1)NC(Nc1nc3ccccc3o1)=NC2c1ccccc1Cl (centres undefined)	1%
Cc1ccc(S(=O)(=O)Nc2cnccc2C(=O)Nc2nc(-c3ccncc3)cs2)cc1	i
COc1ccc(NS(=O)(=O)c2ccc(N)cc2)nn1	-4%
Cc1ccccc1OC1=NS(=O)(=O)c2ccccc21	i
Cc1cc(NCc2ccc(NC(=O)Cc3ccc(Cl)c(Cl)c3)cc2)no1	i
O=C(COc1ccccc1CNc1ccccc1)Nc1ccc(F)cc1	-49%
O=C(O)c1ccc(-c2ccc(NC(=O)c3cccs3)cn2)cc1	-10%
NC(CO)C(=O)NNCc1ccc(O)c(O)c1O (centres undefined)	1.8µM*	nsP2 cell sec=-9%;CHIKV NSP2 FL=6.5µM*;Furin counter=-9%;nsP2 NS23 pep=4.1µM*;Papain counter=-1%;nsP2pro conf qHTS=1.3µM*;HCV NS3 counter=?
Cn1nc(-c2cccc(F)c2)c(N2CCCCC2)c1NC(=O)Nc1ccccc1	-9%
O=C(O)C(=O)O	-7%
Cc1cc(C)nc(NC(=S)N2CCN(c3nnc(C(F)(F)F)s3)CC2)c1	-2%
COc1ccc(-c2cc([C@H]3CN4CC[C@H]3C[C@@H]4CNC(=O)NC3CCCCC3)n(C)n2)cc1	12%
CCOC(=O)c1cccc(-n2cnc(/C=C3\NC(=O)N(CC(=O)OC(C)(C)C)C3=O)c2)c1	i
C=C[C@@H]1C[C@]1(NC(=O)[C@@H]1C[C@@H](Oc2ncc(OC)c3ccc(Cl)cc23)CN1C(=O)[C@@H](NC(=O)OC(C)(C)C)C(C)(C)C)C(=O)NS(=O)(=O)C1CC1	-14%
CCOC(=O)c1c(-c2ccc(C)cc2)csc1NC(=O)c1cc(-c2ccc(OC)cc2)on1	-20%
COc1ccc(NC(=O)C(OC(=O)CNC(=O)c2ccccc2)c2ccccc2)c(C)c1 (centres undefined)	-4%
CC(c1n[nH]c(=O)n1CCC(=O)O)n1cccn1 (centres undefined)	0%
COc1cc(C(=O)O)ccc1OC1OC(CO)C(O)C(O)C1O (centres undefined)	-3%
SMILES	nsP2pro inh	others
O=C(Cn1ncccc1=O)NCCc1ccccc1	-6%
O=C1Nc2ccccc2CC12CCN(Cc1cccnc1)C2 (centres undefined)	-7%[39.2 µM]
CC[C@@H](CO)NC(=O)[C@@H]1C=C2c3cccc4[nH]cc(c34)C[C@H]2N(C)C1	-6%
COc1cc(Cl)ccc1C(=O)N1CC[C@@](C)(O)[C@@H](O)C1	-1%
O=C(c1ccc2ccccc2n1)N1C[C@@H](CO)[C@H](c2ccncc2)C1	i
O=S(=O)(Nc1cc(Cl)c(Oc2cnc3ccccc3c2)c(Cl)c1)c1ccc(Cl)cc1Cl	3%
CC(=O)OC(CSC1CCC(=O)OC(C)CCC(=O)C1)C(=O)O (centres undefined)	?	nsP2 cell sec=6%[33.5 µM];CHIKV NSP2 FL=-5%[33.5 µM];Furin counter=-5%[33.5 µM];nsP2 NS23 pep=-11%[33.5 µM];Papain counter=-11%[33.5 µM];nsP2pro conf qHTS=?;HCV NS3 counter=?
c1ccc(-c2cnc(Nc3ccc(OCCN4CCCC4)cc3)s2)cc1	127%
CC(CCC(=O)N1CCn2nc(Cc3ccccc3)cc2C1)N1CCCC1 (centres undefined)	i
CC#CC(=O)N1CC[C@@H](n2c(=O)n(-c3ccc(Oc4ccccc4)cc3)c3c(N)ncnc32)C1	-2%
CN(C)Cc1nnc(C2CC(NC(=O)Cc3c(F)cccc3Cl)C2)n1C (centres undefined)	-8%
C=C1C(=O)O[C@@H]2C[C@H](C)[C@@H]3CC(=O)C(C)=C3C[C@H]12	0.44µM*	nsP2 cell sec=?;CHIKV NSP2 FL=?;Furin counter=-7%;nsP2 NS23 pep=?;Papain counter=-3%;nsP2pro conf qHTS=?;HCV NS3 counter=i
CC1OC(O[C@@H]2[C@@H](O)[C@H](OC(=O)[C@]34CCC(C)(C)C[C@H]3C3=CCC5[C@@]6(C)CC[C@H](O[C@@H]7O[C@H](C(=O)O)[C@@H](O)[C@H](O[C@@H]8OC[C@@H](O)[C@H](O)[C@H]8O)[C@H]7O[C@@H]7O[C@H](CO)[C@H](O)[C@H](O)[C@H]7O)[C@@](C)(C=O)C6CC[C@@]5(C)[C@]3(C)C[C@H]4O)O[C@H](C)[C@@H]2OC2OC(C)C(OC3OCC(O)C(O)C3O)C(O)C2O)C(O)C(O)C1O (some centres undefined)	3%[5.1 µM]
CCOC(=O)c1c(C)[nH]c(CCC(=O)Nc2ccccc2C(F)(F)F)c1C	-24%
O=C(NCC1CCC(=O)N(Cc2ccccc2)CC1)C1CCCCC1 (centres undefined)	i
Cc1cc(C)nc(NC(=S)N2CCN(c3ccc(Cl)cc3S(C)(=O)=O)CC2)c1	i
COc1cccc(C(=O)CCN[C@@H](C)[C@H](O)c2ccccc2)c1	1.6µM*	nsP2 cell sec=54%;CHIKV NSP2 FL=5.8µM*;Furin counter=-4%;nsP2 NS23 pep=10µM*;Papain counter=-3%;nsP2pro conf qHTS=1.3µM*;HCV NS3 counter=i
COc1ccc(C(=O)NCC(c2cccnc2)N2CCN(c3ccccc3)CC2)cc1 (centres undefined)	-10%
CC1C2=CC(=O)OC2(O)CC2C1C(OC(=O)c1ccccc1)C(OC(=O)c1ccccc1)C1(O)C2(C)CCC(O)C1(C)C(=O)O (centres undefined)	2.3µM*	nsP2 cell sec=-3%[17.6 µM];CHIKV NSP2 FL=-3%[17.3 µM];Furin counter=11%[17.3 µM];nsP2 NS23 pep=3%[17.2 µM];Papain counter=-5%[17.2 µM];nsP2pro conf qHTS=-11%[8.62 µM];HCV NS3 counter=i
COc1ccc(-n2c(C)cc(-c3nnc4n3CCCCC4)c2C)cc1	-28%
COc1ccccc1NC(=O)C1=C(C)Nc2nc(SCc3ccccc3Cl)nn2C1c1ccncc1 (centres undefined)	-19%
Cn1ccnc1CCOC(c1cc2nccc(C(=O)O)c2[nH]1)c1ccccc1Cl (centres undefined)	104%
